# Test results: PubChem BioAssay (Tox21)
# Values without a mark were called inactive. Inconclusive results are not listed. Entries that show only a call come without a potency. Activity calls are given as the source filed them. Unless noted, calls come from the whole dose curve.
# Assays:
# [1] = Nuclear factor erythroid 2-related factor 2/antioxidant responsive element (Nrf2/ARE) small molecule agonists: qHTS cell viability counter screen in human keratinocytes (AID 1919968; active = well fitted curve in the direction sought with a large enough effect in the repeat runs; an effect the other way counts as inactive or inconclusive; note: nearly all actives have a fitted effect of over 55% in size; note: potency is the fitted concentration of half-maximal effect)
# How it was run: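 Cells of the KeratinoSens line were plated at 1,500 per well and left for 5 h before compound transfer from DMSO stocks. After a 23 h incubation (37 C, 5% CO2), CellTiter-Fluor was added. Signal was taken as fluorescence intensity 1 h later.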
# [2] = biological target: Gonadotropin-releasing hormone receptor (Homo sapiens) (UniProt P30968); assay: Human gonadotropin-releasing hormone receptor (GnRHR) small molecule agonists, calcium flux assay in GnRHR-HEK293 cells (AID 1920063); note: nearly all actives have a fitted effect of over 35% in size
# How it was run: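 Compounds dissolved in DMSO are pin-transferred onto dye-loaded GnRHR-HEK293 cells, which were seeded 18 h before at 37 C/5% CO2. Calcium signal is read as fluorescence intensity at 1 s intervals for 3 min.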
# [3] = biological target: KiSS-1 receptor (Homo sapiens) (UniProt Q969F8); assay: Human kisspeptin (KISS1R) small molecule agonists, calcium flux assay in KISS1R-HEK293 cells (AID 1920064; active = well fitted curve in the direction sought with a large enough effect in the repeat runs; an effect the other way counts as inactive or inconclusive)
# How it was run: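 Cell line: HEK293, stable human KISS1R. Dye loading 1 h at 37 C after 18 h culture. Read: kinetic fluorescence, 480/540 nm, 3 min at 1 s intervals.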
# [4] = G protein-coupled receptor (GPCR) small molecule agonists, calcium flux assay: HEK293 wild type cell line counter screen (AID 1920065)
# How it was run: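 Tox21 10K compounds, 15 concentrations each in triplicate, pin-transferred in DMSO onto dye-loaded cells; kinetic read at 480/540 nm for 3 min, 1 s intervals.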
# [5] = p53 small molecule agonists, cell-based qHTS assay with human liver microsomes (AID 1963577);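 note: p53 response element beta-lactamase reporter cells with liver microsomes plus NADPH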
# How it was run: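 Steps: plate p53RE-bla cells, incubate 5 h at 37 C; add compound in DMSO; add microsomes (0.5 mg/mL final) and NADPH (0.5 mg/mL final); incubate 16 h at 37 C; add LiveBLAzer, 2 h RT; read fluorescence.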
# [6] = p53 small molecule agonists, cell-based qHTS assay with rat liver microsomes (AID 1963578)
# How it was run: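 Metabolic activation is supplied by rat liver microsomes with NADPH (each 0.5 mg/mL final). p53RE-bla cells incubate with compound 16 h at 37 C; reporter activity is measured by LiveBLAzer fluorescence.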
# [7] = p53 small molecule agonists, cell-based qHTS assay with human liver microsomes: qHTS cell viability counter screen (AID 1963579); note: nearly all actives have a fitted effect of over 45% in size
# How it was run: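 After the 460/530 nm beta-lactamase read, CellTiter-Glo was added to the same wells and luminescence measured after 30 min at room temperature, giving viability of p53RE-bla cells treated 16 h with compounds plus microsomes and NADPH.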
# [8] = p53 small molecule agonists, cell-based qHTS assay with rat liver microsomes: qHTS cell viability counter screen (AID 1963580); note: nearly all actives have a fitted effect of over 45% in size; note: potency is the fitted concentration of half-maximal effect
# How it was run: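 After the beta-lactamase ratio was read, CellTiter-Glo was added to the same wells and luminescence measured at 30 min; cells had been treated 16 h at 37 C with compounds, rat liver microsomes and NADPH (0.5 mg/mL final each).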
# [9] = p53 small molecule agonists, cell-based qHTS assay: qHTS cell viability counter screen (AID 1963581); note: nearly all actives have a fitted effect of over 45% in size
# How it was run: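 ATP content measured by luminescence in HCT-116 p53RE-bla cells treated 16 h at 37 C, same wells as the reporter screen.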
# [10] = p53 small molecule agonists, cell-based qHTS assay (AID 1963582; active = well fitted activation curve with a large enough effect in the signal ratio in the repeat runs, not every such curve was filed as active; the % refers to the signal ratio)
# How it was run: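 16 h compound exposure (37 C) of p53 response element–bla cells, preceded by 5 h recovery at 37 C/5% CO2; read-out via LiveBLAzer B/G FRET substrate, 2 h RT, fluorescence intensity.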
# [11] = cAMP Responsive Elements (CRE) small molecule agonists, cell-based qHTS assay (AID 1963590)
# How it was run: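 HEK 293T cells stably bearing CRE-bla were plated at 2,000 cells per well and rested 18 h. Compounds, positive controls or DMSO were added for 3 h at 37 C. LiveBLAzer B/G substrate was then loaded for 2 h at room temperature.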
# [12] = cAMP Responsive Elements (CRE) small molecule antagonists, cell-based qHTS assay (AID 1963591; active = well fitted inhibition curve with a large enough effect in the signal ratio in the repeat runs, not every such curve was filed as active; the % refers to the signal ratio)
# How it was run: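 First, CRE-bla HEK293T cells settled 18 h at 37 C. Next, compound and 0.25 uM final NKH477 were applied for 3 h. Last, LiveBLAzer B/G substrate was loaded for 2 h at room temperature.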
# [13] = biological target: Beta-2 adrenergic receptor (Homo sapiens) (UniProt P07550); assay: Adrenergic beta2 receptor (ADRB2) small molecule antagonists, cell-based qHTS assay (AID 1963592); note: series mostly up to about 92 µM; nearly all actives have a fitted effect of over 50% in size
# How it was run: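 Assay format: CHO-ADRB2 cells, 18-20hr seeding at 37C/5% CO2, then compound plus 1nM isoproterenol agonist mix for 0.5hr RT. Homogeneous time-resolved fluorescence cAMP detection after 1hr, expressed as 665/615 nm ratio.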
# [14] = biological target: Beta-2 adrenergic receptor (Homo sapiens) (UniProt P07550); assay: Adrenergic beta2 receptor (ADRB2) small molecule agonists, cell-based qHTS assay (AID 1963593);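 note: CHO cells stably overexpressing human ADRB2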
# How it was run: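 CHO cells stably over-expressing ADRB2 were plated overnight at 37C, then dosed with compounds plus a stimulation mix containing 100uM IBMX and 25uM Ro-20-1724 for 0.5hr at room temperature. cAMP was measured by HTRF competition, 1hr.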
# [15] = biological target: D(2) dopamine receptor (Homo sapiens) (UniProt P14416); assay: Dopamine D2 receptor (DRD2) small molecule agonists, cell-based qHTS assay (AID 1963594); note: nearly all actives have a fitted effect of over 35% in size
# How it was run: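 HEK293 cells stably expressing human DRD2, pre-treated with PDE inhibitor Ro20-1724 (0.1 mM final) and compound 10 min at room temperature, then stimulated with NKH477 (200nM […]) for 30 min. cAMP read by HTRF (665/620 nm).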
# [16] = biological target: D(2) dopamine receptor (Homo sapiens) (UniProt P14416); assay: Dopamine D2 receptor (DRD2) small molecule antagonists, cell-based qHTS assay (AID 1963595; active = well fitted inhibition curve with a large enough effect in the signal ratio in the repeat runs, with a control signal flat; the % refers to the signal ratio)
# How it was run: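 DRD2-HEK293; 0.1 mM Ro20-1724; cpd 10 min RT; NKH477 200 nM + quinpirole 12 nM, 30 min RT; HTRF cAMP (cAMP-d2/anti-cAMP cryptate), 665/620 nm ratio after 1 h.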
# [17] = biological target: 5-hydroxytryptamine receptor 2A (Homo sapiens) (UniProt P28223); assay: 5-hydroxytryptamine receptor 2A (HTR2A) small molecule agonists, cell-based qHTS assay (AID 1963587); note: nearly all actives have a fitted effect of over 30% in size
# How it was run: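 CHO cells stably expressing human HTR2A, plated 18 h, loaded with calcium dye 1 h at 37 C. Agonist mode: compounds added and intracellular calcium fluorescence recorded kinetically for 2 min at 1 sec intervals.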
# [18] = biological target: Muscarinic acetylcholine receptor M1 (Homo sapiens) (UniProt P11229); assay: Cholinergic receptor muscarinic 1 (CHRM1) small molecule antagonists, cell-based qHTS assay (AID 1963588); note: nearly all actives have a fitted effect of over 40% in size
# How it was run: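 Compounds were tested at 15 concentrations in three independent runs. Dye-loaded CHRM1-CHO cells were exposed 5 min at room temperature before stimulation by acetylcholine added at 50nM. Intracellular calcium was read kinetically on FDSS for 3 min.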
# [19] = biological target: Muscarinic acetylcholine receptor M1 (Homo sapiens) (UniProt P11229); assay: Cholinergic receptor muscarinic 1 (CHRM1) small molecule agonists, cell-based qHTS assay (AID 1963589); note: nearly all actives have a fitted effect of over 35% in size
# How it was run: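 Homogeneous fluorescence calcium flux, agonist mode. Human M1-expressing CHO cells; compound dosed at 15 concentrations, three independent runs; signal sampled every 1 sec.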
# [20] = biological target: 5-hydroxytryptamine receptor 2A (Homo sapiens) (UniProt P28223); assay: 5-hydroxytryptamine receptor 2A (HTR2A) small molecule antagonists, cell-based qHTS assay (AID 1963586); note: nearly all actives have a fitted effect of over 45% in size
# How it was run: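 CHO cells stably expressing human HTR2A were plated for 18 h at 37 C, then loaded with calcium dye for 1 h. Compounds were preincubated 5 min at room temperature before DOI (4 nM solution) was added. Kinetic fluorescence was read for 3 min.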
# Chain of D(2) dopamine receptor (Homo sapiens) (P14416 whole entry, looked up): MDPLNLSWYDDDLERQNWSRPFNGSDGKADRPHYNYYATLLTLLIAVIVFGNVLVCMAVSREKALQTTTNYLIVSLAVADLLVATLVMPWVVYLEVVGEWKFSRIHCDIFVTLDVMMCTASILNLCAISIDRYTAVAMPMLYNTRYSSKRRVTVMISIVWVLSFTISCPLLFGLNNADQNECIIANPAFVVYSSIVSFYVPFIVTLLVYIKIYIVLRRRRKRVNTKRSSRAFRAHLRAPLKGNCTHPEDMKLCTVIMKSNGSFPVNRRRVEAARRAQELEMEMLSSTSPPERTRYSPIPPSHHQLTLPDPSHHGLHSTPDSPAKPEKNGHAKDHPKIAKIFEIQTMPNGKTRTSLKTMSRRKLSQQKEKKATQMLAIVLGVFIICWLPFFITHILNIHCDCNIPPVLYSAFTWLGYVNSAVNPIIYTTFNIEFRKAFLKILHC
# Chain of 5-hydroxytryptamine receptor 2A (Homo sapiens) (P28223 whole entry, looked up): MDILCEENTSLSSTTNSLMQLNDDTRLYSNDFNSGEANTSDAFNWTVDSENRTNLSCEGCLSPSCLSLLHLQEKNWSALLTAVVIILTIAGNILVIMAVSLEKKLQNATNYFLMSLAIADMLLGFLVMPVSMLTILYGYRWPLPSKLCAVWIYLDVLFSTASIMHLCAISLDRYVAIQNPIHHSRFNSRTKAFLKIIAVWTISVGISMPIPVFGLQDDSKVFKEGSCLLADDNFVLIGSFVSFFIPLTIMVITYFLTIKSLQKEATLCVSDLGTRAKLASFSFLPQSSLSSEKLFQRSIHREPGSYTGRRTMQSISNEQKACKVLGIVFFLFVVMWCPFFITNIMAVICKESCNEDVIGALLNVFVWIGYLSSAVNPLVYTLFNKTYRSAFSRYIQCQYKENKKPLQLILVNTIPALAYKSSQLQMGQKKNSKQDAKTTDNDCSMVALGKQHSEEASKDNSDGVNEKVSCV
# Chain of Gonadotropin-releasing hormone receptor (Homo sapiens) (P30968 whole entry, looked up): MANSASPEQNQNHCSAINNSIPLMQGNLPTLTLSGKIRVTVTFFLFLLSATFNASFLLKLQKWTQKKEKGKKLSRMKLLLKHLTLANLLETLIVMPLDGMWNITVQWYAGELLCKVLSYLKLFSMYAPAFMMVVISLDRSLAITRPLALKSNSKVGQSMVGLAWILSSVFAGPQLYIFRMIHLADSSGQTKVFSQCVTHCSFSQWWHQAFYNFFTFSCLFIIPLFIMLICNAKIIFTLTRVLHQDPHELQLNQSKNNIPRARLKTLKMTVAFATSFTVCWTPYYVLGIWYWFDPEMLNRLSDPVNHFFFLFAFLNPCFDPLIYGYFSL
# Chain of Muscarinic acetylcholine receptor M1 (Homo sapiens) (P11229 whole entry, looked up): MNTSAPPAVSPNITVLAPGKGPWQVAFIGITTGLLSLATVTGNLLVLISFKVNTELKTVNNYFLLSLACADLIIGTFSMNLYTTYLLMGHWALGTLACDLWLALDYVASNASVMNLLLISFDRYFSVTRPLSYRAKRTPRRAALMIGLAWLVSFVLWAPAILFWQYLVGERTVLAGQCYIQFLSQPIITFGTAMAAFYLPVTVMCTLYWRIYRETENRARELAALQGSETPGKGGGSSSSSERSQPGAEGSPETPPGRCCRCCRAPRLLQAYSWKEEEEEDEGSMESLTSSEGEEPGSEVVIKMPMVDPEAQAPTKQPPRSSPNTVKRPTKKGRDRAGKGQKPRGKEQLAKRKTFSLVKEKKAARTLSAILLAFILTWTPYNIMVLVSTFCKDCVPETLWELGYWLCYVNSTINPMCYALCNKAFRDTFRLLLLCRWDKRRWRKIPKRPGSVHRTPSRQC
# Chain of KiSS-1 receptor (Homo sapiens) (Q969F8 whole entry, looked up): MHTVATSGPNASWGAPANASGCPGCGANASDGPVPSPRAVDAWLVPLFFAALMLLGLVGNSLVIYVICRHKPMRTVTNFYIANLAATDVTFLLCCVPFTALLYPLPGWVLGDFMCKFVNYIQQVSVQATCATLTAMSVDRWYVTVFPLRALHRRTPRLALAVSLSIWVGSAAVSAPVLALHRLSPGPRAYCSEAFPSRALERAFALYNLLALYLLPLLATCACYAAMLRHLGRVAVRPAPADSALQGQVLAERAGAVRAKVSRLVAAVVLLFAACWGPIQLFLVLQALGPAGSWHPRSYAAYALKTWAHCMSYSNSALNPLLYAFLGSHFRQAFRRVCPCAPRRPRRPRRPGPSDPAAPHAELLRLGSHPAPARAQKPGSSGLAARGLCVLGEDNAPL
# Chain of Beta-2 adrenergic receptor (Homo sapiens) (P07550 whole entry, looked up): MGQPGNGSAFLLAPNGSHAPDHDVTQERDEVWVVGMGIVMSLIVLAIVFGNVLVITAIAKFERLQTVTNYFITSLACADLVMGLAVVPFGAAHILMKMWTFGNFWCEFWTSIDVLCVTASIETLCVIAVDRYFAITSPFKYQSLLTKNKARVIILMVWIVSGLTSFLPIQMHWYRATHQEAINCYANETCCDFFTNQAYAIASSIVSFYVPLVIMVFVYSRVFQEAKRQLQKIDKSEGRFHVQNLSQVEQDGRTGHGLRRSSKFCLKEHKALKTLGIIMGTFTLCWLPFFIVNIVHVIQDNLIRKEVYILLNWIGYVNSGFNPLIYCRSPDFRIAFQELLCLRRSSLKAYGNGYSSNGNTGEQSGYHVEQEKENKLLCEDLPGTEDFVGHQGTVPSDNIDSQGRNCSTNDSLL
smiles,measurement,setting,value
C[C@](N)(Cc1ccc(O)cc1)C(=O)O,"activity change, negative = cytotoxicity",[1],5.45% [at 8.39 µM]
same,activity change,[2],"-1.06% [at 5.22 µM, hits give high values]"
same,activation,[3],-0.73% [at 6.97 µM]
same,activation,[4],0.0455% [at 5.23 µM]
same,activation,[5],3.02% [at 5.99 µM]
same,activation,[6],-3.92% [at 5.99 µM]
same,"activity change, negative = cytotoxicity",[7],8.09% [at 5.99 µM]
same,"activity change, negative = cytotoxicity",[8],-5.36% [at 5.99 µM]
same,"activity change, negative = cytotoxicity",[9],-19.4% [at 5.99 µM]
same,activation,[10],-6.7% [at 5.99 µM]
same,activation,[11],-0.0581% [at 8.39 µM]
same,"activity change, negative = inhibition",[12],2.35% [at 8.39 µM]
same,"activity change, negative = inhibition",[13],3.74% [at 8.39 µM]
same,activation,[14],23.8% [at 8.39 µM]
same,activation,[15],-6.61% [at 8.39 µM]
same,"activity change, negative = inhibition",[16],-5.15% [at 8.38 µM]
CCCOCC(C)OCC(C)O (stereo not given),Potency,[1],inactive
same,Potency,[2],inactive
same,Potency,[3],inactive
same,Potency,[4],inactive
same,Potency,[5],inactive
same,Potency,[6],inactive
same,Potency,[7],inactive
same,Potency,[8],inactive
same,Potency,[9],inactive
same,Potency,[10],inactive
same,Potency,[17],inactive
same,Potency,[18],inactive
same,Potency,[19],inactive
same,Potency,[11],inactive
same,Potency,[12],inactive
same,Potency,[13],inactive
same,Potency,[15],inactive
same,Potency,[16],inactive
CCCC(C)C(=O)O (stereo not given),Potency,[1],inactive
same,Potency,[2],inactive
same,Potency,[3],inactive
same,Potency,[4],inactive
same,Potency,[5],inactive
same,Potency,[6],inactive
same,Potency,[7],inactive
same,Potency,[8],inactive
same,Potency,[9],inactive
same,Potency,[10],inactive
same,Potency,[20],inactive
same,Potency,[18],inactive
same,Potency,[19],inactive
same,Potency,[12],inactive
same,Potency,[13],inactive
same,Potency,[15],inactive
same,Potency,[16],inactive
CCOC(=O)[C@@H](C)Oc1ccc(Oc2nc3ccc(Cl)cc3o2)cc1,Potency,[1],inactive
same,Potency,[2],inactive
same,Potency,[3],inactive
same,Potency,[4],inactive
same,Potency,[5],inactive
same,Potency,[6],inactive
same,Potency,[7],inactive
same,Potency,[8],inactive
same,Potency,[9],inactive
same,Potency,[10],inactive
same,Potency,[20],inactive
same,Potency,[18],inactive
same,Potency,[19],inactive
same,Potency,[12],inactive
same,Potency,[13],inactive
same,Potency,[14],inactive
same,Potency,[15],inactive
same,Potency,[16],inactive
Brc1cc2ccccc2c2ccccc12,Potency,[1],30.9 µM (active)
same,Potency,[2],inactive
same,Potency,[3],inactive
same,Potency,[4],inactive
same,Potency,[5],inactive
same,Potency,[6],inactive
same,Potency,[7],inactive
same,Potency,[8],inactive
same,Potency,[9],inactive
same,Potency,[20],inactive
same,Potency,[17],inactive
same,Potency,[18],inactive
same,Potency,[19],inactive
same,Potency,[11],inactive
same,Potency,[15],inactive
same,Potency,[16],inactive
O=C1c2ccccc2C(=O)c2c(Cl)cccc21,Potency,[1],inactive
same,Potency,[2],inactive
same,Potency,[3],inactive
same,Potency,[4],inactive
same,Potency,[5],inactive
same,Potency,[6],inactive
same,Potency,[7],inactive
same,Potency,[8],0.965 µM (active)
same,Potency,[9],inactive
same,Potency,[10],inactive
same,Potency,[20],inactive
same,Potency,[17],inactive
same,Potency,[19],inactive
same,Potency,[13],inactive
same,Potency,[14],inactive
same,Potency,[15],inactive
same,Potency,[16],inactive
Nc1ccc(C(=O)Nc2ccccc2N)cc1,Potency,[1],inactive
same,Potency,[2],inactive
same,Potency,[3],inactive
same,Potency,[4],inactive
same,Potency,[5],inactive
same,Potency,[6],inactive
same,Potency,[7],inactive
same,Potency,[8],inactive
same,Potency,[9],inactive
same,Potency,[10],inactive
same,Potency,[17],inactive
same,Potency,[18],inactive
same,Potency,[19],inactive
same,Potency,[11],inactive
same,Potency,[13],inactive
same,Potency,[16],inactive
O=C(c1ccc(O)cc1)c1ccc(O)c(O)c1O,Potency,[1],inactive
same,Potency,[2],inactive
same,Potency,[3],inactive
same,Potency,[4],inactive
same,Potency,[5],inactive
same,Potency,[6],inactive
same,Potency,[7],inactive
same,Potency,[8],inactive
same,Potency,[9],inactive
same,Potency,[10],inactive
same,Potency,[17],inactive
same,Potency,[19],inactive
